Experimental findings from PubChem BioAssay (NCI) are described below.

Several values for one entry are separate records, joined by “and”; a condition that tells them apart may be missing. Equal entries are not always repeated. Compounds without any hit were thinned out: in the full panel of roughly 83,000, 20% have a hit.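 Negative percent growth values reflect cell death: -40 means 40% of the cells present at the start died, and -100 means all died.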 Values without a mark were called inactive. Activity calls are given as the source filed them. The calls were made as follows: active = growth percent below 10; inactive = the rest.

The test deals with MDA-MB-468 breast. The experiment in a line: NCI-60 one-dose screen, 48 h (100 = growth as untreated, 0 = no growth, -100 = all killed). To be noted: 10 µM unless noted.
In the case of `OC(c1cccc(C(F)(F)F)c1)c1cnccc1NC1CCCCC1` (configuration not stated), the growth was 33%. In the case of `COc1cccc(NC(=O)Nc2ccc(Nc3ncnc4sc5c(c34)CCN(C(=O)CCl)C5)cc2)c1` it was 117%. With `Clc1ccc2c(NC3CCC(NC4CCCCC4)CC3)ccnc2c1` (configuration not stated) the figure was -7.22% (active); with `CCc1cccc(-c2ccccc2)c1`, 106%; with `Cc1ccc(-c2nc(C#N)c(S(=O)(=O)N(C)CCO)o2)cc1`, 46.1%.

On to `O=C(Cc1ccccc1)NNc1nc(Cl)nc(N2CCN(C(c3ccccc3)c3ccccc3)CC2)n1`, for which the growth is 38.2%. In the case of `COc1ccc(-c2nc3cc(Cl)c(Cl)cc3n2CC(=O)N=Nc2c(O)[nH]c3ccc(Cl)cc23)cc1` it was -40.1% (active). In the case of `Cc1ccc(-c2nc(N3CCNCC3)c3oc(-c4ccc(C)cc4)nc3n2)cc1` it was -33.5% (active). For `Cc1ccc(C(=O)C2=Cc3cc4ccccc4n3Cc3cnnn32)cc1`, the growth was 100%. In the case of `C#C[C@]1(O)CC[C@H]2[C@@H]3CC=C4c5sc(-c6ccc(OC)cc6)nc5CC[C@]4(C)[C@H]3CC[C@@]21C` it was 71.6%; in that of `CC(C)(C)c1ccc(CCO)cc1`, 124%. Take `CCOc1ccc(NC(=O)CSc2oc(-c3ccccc3)nc2S(=O)(=O)c2ccc(C)cc2)cc1`: the growth was 53%. With `Oc1c(CN2CCCCC2)ccc2cccnc12` the figure was 72.3% and 81.8%; with `COc1cc(-c2nc3c(ncc4ccc(=O)n(-c5ccccc5)c43)s2)cc(OC)c1OC`, 47.3%.

On to `CC(=O)OC[C@]12CC[C@H]3[C@@H](C[C@H]4O[C@]45CC=CC(=O)[C@]35C)[C@]1(O)CC[C@@]2(O)[C@@](C)(O)C1CC(C)=C(C)C(=O)O1` (some centres not stated), for which the growth was -52.8% (active). In the case of `Cc1cc2ccccc2c[n+]1CC(=O)c1ccc(-c2ccccc2)cc1` it was 13.3%; in that of `COc1cc(Nc2ncccc2C(=O)NCc2cn(Cc3cccc(Oc4ccccc4)c3)nn2)cc(OC)c1`, 18.6%; in that of `COc1ccc(/C=C/C(=O)Nc2ccc(-c3nc4ccc(OC)cc4s3)cc2)cc1`, 67.2%. With `COC(=O)[C@]12CC[C@@H](C)[C@H](C)[C@@H]1C1=CC[C@@H]3[C@@]4(C)C(c5ncon5)=C[C@@](C)(CO)C4=CC[C@@]3(C)[C@]1(C)CC2` the figure was -28.9% (active); with `COCCOc1cc2ncnc(N3CCN(c4cc(S(C)(=O)=O)c(C)cc4Cl)CC3)c2cc1OCCOC`, 90.2%; with `CCCCCCCCCCC(CN(CC)CC)C(O)c1ccccc1` (configuration not stated), -61.2% (active). With `O=C(NNc1ccc(-c2ccccc2)nn1)c1ccccc1` the figure was 103%; with `Cc1cccc(-c2nc(N(C)c3ccc4ncsc4c3)c3ccccc3n2)n1`, 51%. In the case of `COc1ccc(C(=O)c2cc(OC)c(OC)c(OC)c2OC)cc1O`, the growth was 29.7%. For `CCOC(=O)C(=Cc1cccc(Br)c1)C(=O)OCC`, the growth was 31%. With `C=C(C)[C@@H]1CC[C@]2(COC(=O)c3cccnc3)CC[C@]3(C)[C@H](CC[C@@H]4[C@@]5(C)CCCN(C(=O)c6cccnc6)C(C)(C)[C@@H]5CC[C@]43C)[C@@H]12` the figure was 23.3%; with `N#C/C(=C\c1ccc(Cl)cc1Cl)C(N)=O`, 96.3%; with `CC[C@]12C=CCN3CC[C@@]4(c5ccc(OC)cc5N(C)[C@H]4[C@@](O)(C(=O)OC)[C@@H]1OC(=O)CCC(=O)O[C@H]1CC[C@H]4[C@@H]5CC[C@H]6CC(=O)CC[C@]6(C)[C@H]5CC[C@]14C)[C@@H]32`, 24.8%. On to `COc1cc(Cn2cc3c(c2)-c2oncc2CC3)cc(OC)c1OC`, for which the growth is -17.1% (active).

Turning to `Cc1cc2nc(NC(=O)CN3CCN(CCN4C(=O)c5cccc6cccc(c56)C4=O)CC3)sc2cc1C`, the growth is 86.3%. In the case of `CCOc1ccc(/C=C/C(=O)c2ccccc2)cc1`, the growth was 68.2%. With `COc1ccc(Br)c2c1C(=O)CC2` the figure was 107%.

As for `CCOC(=O)C(=Cc1ccccc1F)C(=O)OCC`, the growth is 76.7%. In the case of `COc1ccc(/C=C/c2c(C(=O)/C=C/c3ccc(F)cc3)c(C)nc3ccccc23)cc1` it was 51.5%; in that of `O=C1/C(=C/c2cccc(F)c2)Cc2ccccc21`, 107%; in that of `CCN(CC)CCOc1ccccc1-n1c(C)ccc1-c1ccccc1`, 85.1%.

For the compound `CN1/C(=C\C(I)C(I)C2=[N+](C)c3ccccc3C2(C)C)C(C)(C)c2ccccc21` (configuration not stated), the growth is -17.6% (active).
